Only some compounds are listed: those with a hit (about 11% of all), similar ones and a draw of the others.
NPR1 antag – blocks ANP-stimulated signaling of human Npr1 receptor | P16066 | HEK293 hNpr1 GloSensor cGMP, ANP-stimulated luminescence | Potency, µM (titrated, usually from 46.3 µM), inactives show top-dose activity change, negative = inhibition, most hits filed as inhibitors | 76,000 compounds, 1.6% hits; calls by dose curve; note: nearly all actives have a fitted effect of over 60% in size
Target sequence (P16066 whole entry, looked up): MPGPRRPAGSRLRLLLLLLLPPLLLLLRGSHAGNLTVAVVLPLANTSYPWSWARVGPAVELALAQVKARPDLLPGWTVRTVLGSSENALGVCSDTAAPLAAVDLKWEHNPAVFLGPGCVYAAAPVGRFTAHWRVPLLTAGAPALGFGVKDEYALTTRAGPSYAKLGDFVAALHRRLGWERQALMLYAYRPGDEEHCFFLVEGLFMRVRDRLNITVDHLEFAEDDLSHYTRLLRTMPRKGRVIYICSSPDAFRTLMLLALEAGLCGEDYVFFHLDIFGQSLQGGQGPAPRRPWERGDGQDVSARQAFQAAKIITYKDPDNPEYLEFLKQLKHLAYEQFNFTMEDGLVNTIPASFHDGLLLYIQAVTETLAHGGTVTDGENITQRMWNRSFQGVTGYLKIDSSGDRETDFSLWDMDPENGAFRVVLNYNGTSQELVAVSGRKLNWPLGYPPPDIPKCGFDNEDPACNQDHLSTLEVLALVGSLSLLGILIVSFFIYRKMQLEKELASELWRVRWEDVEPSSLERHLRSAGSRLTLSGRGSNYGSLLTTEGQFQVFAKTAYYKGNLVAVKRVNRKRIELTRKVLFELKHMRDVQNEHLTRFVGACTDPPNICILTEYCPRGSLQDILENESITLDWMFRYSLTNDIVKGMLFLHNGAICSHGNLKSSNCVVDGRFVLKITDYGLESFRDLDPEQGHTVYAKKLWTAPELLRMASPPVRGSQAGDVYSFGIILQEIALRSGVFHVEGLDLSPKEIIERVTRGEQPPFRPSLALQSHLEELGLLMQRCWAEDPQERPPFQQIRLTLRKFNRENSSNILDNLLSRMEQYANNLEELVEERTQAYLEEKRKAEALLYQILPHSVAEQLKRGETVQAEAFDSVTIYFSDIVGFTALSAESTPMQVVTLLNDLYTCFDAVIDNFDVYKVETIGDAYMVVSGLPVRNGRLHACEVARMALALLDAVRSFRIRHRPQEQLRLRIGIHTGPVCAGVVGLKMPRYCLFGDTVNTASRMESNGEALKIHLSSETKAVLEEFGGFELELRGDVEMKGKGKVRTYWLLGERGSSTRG
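HEK293 cells stably expressing human Npr1 and cGMP GloSensor pGS-40F, loaded 2 h with 2% GloSensor reagent, given compound 30 min at room temperature. Luminescence read before and 20 min after 0.1 nM hNppA.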
NIH3T3 tox – NIH 3T3 cell cytotoxicity; NIH 3T3 viability, CellTiter-Glo ATP luminescence, 48-72 h; Potency, µM (highest dose often 96.7 µM), without a hit: at the top dose activity change, negative = cytotoxicity, hits mostly inhibitors; 94,000 compounds, 4.3% hits; AID 1345082; note: nearly all actives have a fitted effect of over 55% in size
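Mouse fibroblast NIH 3T3 cells, 400 per well, received compound via pintool and were incubated for 48 or 72 hr prior to CellTiter-Glo ATP luminescence measurement.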
Luciferase inh – inhibitors of firefly (Photinus pyralis) luciferase; P08659; AID 1347043; Potency, µM (top dose mostly 115 µM), most hits filed as inhibitors; purified P. pyralis luciferase, luminescence, biochemical; 76,000 compounds, 2.5% hits; note: nearly all actives have a fitted effect of over 65% in size
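Purified 10nM P. pyralis luciferase with 10uM D-luciferin and 10uM ATP in 50mM Tris acetate pH 7.5, 10mM Mg acetate, 0.01% Tween-20, 0.05% BSA. qHTS titration; luminescence read by CCD imager.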
HEK cytotox – kills HEK 293 cells. HEK 293 viability, ATP luminescence (CellTiter-Glo), 48-72 h. Potency, µM (doses to about 115 µM), without a hit: at the highest dose activity change, negative = cytotoxicity, actives largely listed as inhibitors. 94,000 compounds, 6.6% hits. AID 1345083; note: nearly all actives have a fitted effect of over 60% in size
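250 HEK 293 cells/well; compound by pintool; incubated 48 or 72 hr at 37 degree Celsius; CellTiter-Glo added, 10 min RT, luminescence imaged.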
Numbers without * were called inactive; i = inactive; ? = inconclusive; . = not tested or not shown; [ ] = another dose, or the depositor's remark. Unless noted, calls come from the whole dose curve; as a rule, active = well fitted curve in the direction sought with a large enough effect; inconclusive = small, poorly fitted or top-dose-only effect, or another doubt; inactive = no such curve, though single readings can be large; an effect the other way counts as inactive or inconclusive. % is set by controls: 0 for no effect and ±100 for the full control effect; potency is the fitted concentration of half-maximal effect.

SMILES	NPR1 antag	NIH3T3 tox	Luciferase inh	HEK cytotox
COc1ccnc(-c2nnc3ccc(N4C[C@@H](C)O[C@@H](C)C4)nn23)c1	6%[70.6 µM]	32µM*	i	?
CC(C)OC(=O)N1CCC(COc2ccc3c(cnn3CCC(=O)O)c2)CC1	0%[70.6 µM]	28µM*	?	-32%[172 µM]
CCOC(=O)C1(Cc2ccccc2C)CCCN(C(=O)c2csc(C)n2)C1 (stereo unspecified)	-2%	0%	40µM*	-17%
CCOC(=O)c1cc2cc(NC(=O)C3=CC(C)(C)Oc4ccc(OC)cc43)ccc2o1	.	?	.	45µM*
N#Cc1cccc(C(=O)N2CCNc3cnc(Nc4cccc(F)c4)nc3C2)c1	28µM*	?	i	?
Cc1ccc(C(=O)N2CCC3(CC2)Cc2ccccc2NC3=O)cc1	-9%[70.6 µM]	?	i	?
CN1CC(C(=O)NCCc2ccc(F)cc2)NC1=O (stereo unspecified)	.	-35%[138 µM]	.	-22%[172 µM]
Cc1cc(C(=O)Nc2ccc([C@@H](O)[C@H]3COCC(=O)N3CC(C)C)cc2)n(C)n1	-21%[70.6 µM]	-33%[138 µM]	i	?
COc1cccc(-c2nnnn2[C@H]2CO[C@H]3[C@@H]2OC[C@@H]3NC(=O)c2ccccc2)c1	?	-30%[174 µM]	i	?
NC(=O)c1ccc(OC2CCN(S(=O)(=O)c3ccc(F)cc3)CC2)nc1	-3%	-22%	i	?
COc1cccc(C(=O)N2CC3(Cc4ccccc4N([S+](C)(=O)[O-])C3)C2)c1	3%	-29%	i	?
CCCCOC(=O)N1C[C@@H](CO)[C@@H]2Oc3c(C)cccc3[C@@H]21	.	40µM*	.	?
O=c1cc(-c2ccncc2)oc2c(-c3cccc(CO)c3)nccc12	5%[70.6 µM]	45µM*	i	-26%[172 µM]
Cc1cccc(NC(=O)Cn2c(-c3cccc(Cl)c3)nc(C)c(CCO)c2=O)c1	-14%	?	i	40µM*
Cc1nn2c(c1-c1ccccc1-c1ccccc1)N(Cc1ccc(OCC(=O)O)cc1)CCC2	-25%	?	i	?
CC(C)(C)c1cc(CC2(NCc3ccc(OC(F)(F)F)cc3)COC2)no1	4%[70.6 µM]	112µM*	i	?
Cc1ccc(C2Cn3nnc(C(=O)N4CCN(C(=O)Cc5cccs5)CC4)c3CO2)cc1 (stereo unspecified)	-23%	-22%	i	?
O=C(Nc1cccc(F)c1)N1CCCC(Cn2c(C3CC3)nc3cccnc32)C1 (stereo unspecified)	-14%	?	i	2%
O=C(NCC1Cn2cccc2CN1Cc1ccccc1)c1cncc(Br)c1 (stereo unspecified)	4%	?	i	89µM*
CCOc1ccc(NC(=O)C2CCN(C(=O)c3nnn4c3COC(c3ccc(C)cc3)C4)CC2)cc1 (stereo unspecified)	-10%	0%	?	3%
CC(C)Oc1ccc(C(=O)NC2CCN(c3cnn(C)c(=O)c3)CC2)cc1	0%	-9%	i	-2%
O=C(CCC1CCCC1)N1CCC2(CC1)CC(N(Cc1ccc(F)cc1)C1CC1)CCO2 (stereo unspecified)	3%	?	i	?
Cc1nc2c(c(-c3ccc(O)cc3)n1)CN(Cc1cccc3ccccc13)CCC2	?	32µM*	i	32µM*
O=C(NC1CCC1)C1CCCN1C(=O)c1cccc(-c2cccnc2)c1 (stereo unspecified)	.	-6%	.	i
N#Cc1ccc(S(=O)(=O)N[C@H]2[C@H](O)[C@H](O)C[C@@H]2c2ccc(C(F)(F)F)cc2)cc1	-14%[70.6 µM]	?	i	?
SMILES	NPR1 antag	NIH3T3 tox	Luciferase inh	HEK cytotox
CCN1CCN(c2nc3c(s2)CN(C(=O)Cc2cccnc2)CC3)CC1	0%	?	i	?
CC(=O)Nc1ccc(CN2CCCC3(CC(c4cccnc4)=NO3)C2)cc1 (stereo unspecified)	.	-4%	.	-5%
C[C@@H](NC(=O)C[C@@H]1c2nc(-c3cccnc3)sc2C[C@@H]2[C@](C)(CO)[C@H](O)CC[C@]21C)c1ccccc1	-4%	20µM*	i	?
O=C(NCc1cccc(C(F)(F)F)c1)c1nc2sccn2c1-c1ccc(C(F)(F)F)cc1	.	?	.	40µM*
COCCN1CCCCCC(O)c2cc(C(=O)NCC3CCCCC3)ccc21 (stereo unspecified)	2%	?	i	?
CCN(CC)C(=O)CCc1c(C)nn(-c2ccc(F)cc2)c1Oc1cccc(F)c1	-22%	?	i	?
COc1cccc(N2C(=O)NC(=NC3CCCC3)C23CCCN(CCC(C)C)C3)c1 (stereo unspecified)	.	32µM*	.	?
Cc1ccc(CN2CCCn3nc(C)c(-c4ccccc4-c4ccccc4)c32)o1	?	45µM*	i	?
COCCCNC(=O)C1CCN(C(=O)c2nnn3c2COC(c2ccc(C)cc2)C3)CC1 (stereo unspecified)	-2%	i	40µM*	-5%
O=C(Cc1c[nH]c2ncc(-c3ccccc3)cc12)Nc1ccc(C(F)(F)F)cc1	-7%[70.6 µM]	?	i	63µM*
O=C1c2c(nc(COc3ccc4c(c3)OCO4)n2Cc2ccccc2)NCCN1Cc1cccc(Cl)c1	?	22µM*	i	32µM*
COc1ccccc1C(=O)NC1CCN(c2ccc3nnc(-c4ccccc4)n3n2)CC1	.	?	.	35µM*
O=C(NCc1ccc(F)cc1)c1nc2sccn2c1-c1cccc(C(F)(F)F)c1	.	?	.	63µM*
O=C(NCc1ccc(Cl)cc1)c1ccc2nnc(C3CCCC3)n2c1	.	32µM*	.	?
CN(Cc1cc(C[C@@H]2C[C@H](NC(=O)COc3ccccc3)C2(C)C)no1)c1ccccc1	?	?	i	?
COc1cccc(CN2CCC(C(=O)Nc3ccccc3-c3cccc(OC)c3)CC2)c1	?	?	i	22µM*
Cc1cccc(C)c1-c1cc(C(=O)NCc2ccc(C(F)(F)F)cc2)c2cnn(C)c2n1	.	14µM*	.	22µM*
O=C(NCCc1ccccn1)c1cnc2c(c1)N([S+](=O)([O-])c1cccnc1)CCC2	6%[70.6 µM]	?	i	-30%[172 µM]
CCC(=O)N1CCN(c2nc3c(s2)CC(C(=O)Nc2cccc(C)c2C)CC3)CC1 (stereo unspecified)	-20%	?	i	40µM*
COc1ccc(C(=O)N[C@@H]2CN(C(=O)Nc3ccccc3)CCC[C@H]2O)cc1	-4%[70.6 µM]	?	i	?
Cc1nn(-c2cccc(Br)c2)c(C)c1[C@@H]1C=C[C@@H](NC(=O)c2cccs2)C1	-1%	?	?	?
COC(=O)[C@@H]1Cc2c([nH]c3ccccc23)[C@H]2C[C@@H](N3CCOCC3)C[C@@H](c3ccc(C(F)(F)F)cc3)N21	4%	25µM*	i	22µM*
COCC(=O)Nc1ccc(-c2noc([C@@H]3CCCN3Cc3cc4ccccc4o3)n2)cn1	-3%[70.6 µM]	?	i	71µM*
CC1CCC(NC(=O)C2CCN(c3cc(C(F)(F)F)ncn3)CC2)CC1 (stereo unspecified)	2.2µM*	?	?	?
CCOC(=O)C[C@@H]1C[C@@H](C(C)C)[C@H](CNC(=O)c2ccncc2)C=C1C	?	?	i	89µM*
COc1ccc(Cn2c(C3CCN(C(=O)COc4cccc(C)c4)CC3)n[nH]c2=O)cc1	-2%	?	i	-3%
